Screen size: about 3,200 compounds; about 2,600 (81%) were called active.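 How the source made its calls: active means activation above the all-compound mean plus 3 SD, ignoring values outside control-based bounds (cut at about 4.8% in these data); inactive means the rest.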 So high a share suggests a set chosen from earlier hits. Not all results are given here.
test: EDANS-DABCYL substrate optical interference, artefact control for kallikrein-7 zymogen activator project, biochemical, fluorescence intensity, high throughput (AID 686952); settings: no enzyme, 4 h, at 7 µM, stronger effect = higher value;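 further: value is the 4 h activation minus the activation read at time zero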

| SMILES | activation |
| --- | --- |
| CCOC(=O)c1c(N)n(CCN2CCOCC2)c2nc3ccccc3nc12 | 31.4% (active) |
| CCOc1ccc(-c2cc(C)[n+](CCN(CC)CC)c(-c3ccc(OCC)cc3)c2)cc1 | 37.3% (active) |
| Cc1nc2ccc(N3CCN(C)CC3)cc2nc1C | 13.9% (active) |
| COc1cccc(-c2nc3ccc(N4CCN(C)CC4)cc3[nH]2)c1 | 65.7% (active) |
